Anthrax LF inh2: blocks Bacillus anthracis lethal factor protease; inhibition, % at 10 µM; multiplex microsphere protease cleavage assay, LF; hit rate 0.12% among 360,000; P15917; note: plate controls were buffer without enzyme for full effect and enzyme alone for no effect
MazEF act: activators of E. coli MazEF toxin-antitoxin RNase; hit rate 0.32% among 350,000; FAM/BHQ RNA-DNA oligo cleavage fluorescence, 5 h; P0AE70; AID 504720; activation, % at 20 µM; in the data active = activation above about 50%
BoNT A protease: inhibitors of Botulinum neurotoxin A light chain protease; multiplex microsphere protease substrate cleavage, flow cytometry; inhibition, % at 10 µM; hit rate 0.17% among 360,000; AID 588499; note: plate controls were buffer without enzyme for full effect and enzyme alone for no effect
BoNT-F LC inh: blocks Botulinum neurotoxin F light chain protease | Multiplex microsphere protease cleavage assay, flow cytometry | inhibition, % at 10 µM | hit rate 0.22% among 360,000 | AID 588497; in the data active = inhibition above about 35%, passing the limit was not always enough; inconclusive = no clear call, values can overlap the other calls; note: plate controls were buffer without enzyme for full effect and enzyme alone for no effect
Bead autofluor: compound fluorescence in toxin protease inhibitor counterscreen. compound autofluorescence counterscreen, microsphere flow cytometry; stronger effect = higher value. fluorescence intensity (test concentration not listed). hit rate 3.1% among 360,000. AID 624483; in the data active = fluorescence intensity above about 16000; inconclusive = no clear call, values can overlap the other calls
VHR inh abs: inhibitors of human VHR1 phosphatase (DUSP3); recombinant VHR phosphatase, pNPP absorbance; P51452; hit rate 0.52% among 290,000; inhibition, % at 13.3 µM; AID 1654; in the data active = inhibition above about 50%
* = called active by the depositor; ? = inconclusive; . = no result shown. An excerpt weighted towards active compounds, which were near 4% of everything screened. Cut-off read from the data, not from the text of the source, unless noted: active = inhibition above about 30%; inconclusive = no clear call, values can overlap the other calls; inactive = below that.

SMILES | Anthrax LF inh2 | MazEF act | BoNT A protease | BoNT-F LC inh | Bead autofluor | VHR inh abs
COc1ccc(C(=O)NCC23C=CC(O2)C2C(=O)N(Cc4ccccc4)C(=O)C23)cc1 (stereo not drawn) | 1.9 | 5.0 | ? | 0.4 | 19591* | 43.8
O=C1CCC(=O)N1c1ccc(S(=O)(=O)Nc2ccc(Br)cc2)cc1 | -1.7 | -0.7 | -0.2 | -2.3 | 4265 | 21.1
O=S(=O)(NCC1(N2CCOCC2)CCCCC1)c1ccc(F)cc1 | 0.9 | 5.7 | 0.3 | 4.1 | ? | .
Cc1ccccc1-n1c(O)c(/C=C2/C(c3ccccc3)=Nc3ccccc32)c(=O)[nH]c1=O | 17.4 | -13.7 | 47.1* | -1.6 | 1715 | -17.6
O=C(NCCc1ccccc1)c1ccnc(/C=N/O)c1 | -1.7 | 1.3 | 0.1 | 4.5 | 10147 | -11.9
CCN1CCCC1CNC(=O)c1cc([N+](=O)[O-])c(N(C)C)cc1OC (stereo not drawn) | 3.7 | 9.7 | -2.0 | ? | 3334 | 57.0*
O=C(O)CCCC(=O)N1CC(=O)Nc2ccccc21 | 1.3 | -1.4 | -0.1 | -3.2 | 2955 | 43.8
COC(=O)c1c(N)nc(C)n1-c1ccc(OC)cc1 | -3.5 | -3.7 | 0.8 | 3.5 | 3166 | -5.8
CC(CCc1ccccc1)NC(=O)c1cccc([N+](=O)[O-])c1 (stereo not drawn) | 0.5 | 2.6 | 0.1 | -3.6 | 2169 | 1.3
COc1ccc(/C=N\Nc2ccccn2)c(OC)c1 | 3.6 | -10.2 | -0.9 | -19.6 | 3578 | 12.7
COC(=O)c1cc(OC)nc(OC)c1 | -9.1 | -0.1 | -0.9 | 4.8 | 5806 | 4.3
COC(=O)c1cc(OC)c(OC)cc1NC(=O)c1cccc(OC)c1OC | 5.7 | 4.0 | 1.0 | -3.8 | 4510 | 21.2
CCCCc1ccc(N2C(=O)[C@@H]3C(CC(N)=O)NC4(C(=O)Nc5ccc(F)cc54)[C@@H]3C2=O)cc1 (stereo partly drawn) | -3.9 | 4.1 | 0.3 | -8.6 | 10824 | 51.2*
CCc1ccc(N2C(=O)/C(=C/c3cccs3)N(CC(=O)OC)C2=S)cc1 | -1.2 | 1.1 | ? | 3.3 | 23041* | 24.6
COc1ccc2c(COC(=O)CNC(=O)C34CC5CC(CC(C5)C3)C4)cc(=O)oc2c1 | 2.6 | -4.3 | 1.6 | 2.5 | 8431 | 51.3*
COc1ccccc1C(=O)C1CCCN(C(=O)c2ccc3c(c2)OCCO3)C1 (stereo not drawn) | -4.1 | 6.4 | -0.6 | 5.6 | 4305 | 16.4
Cc1ccc(C)n1-c1ccc(-c2ccn[nH]2)cc1 | -7.8 | 91.1* | 0.2 | -8.9 | 6867 | 7.8
COc1ccc(CCN2CC3=C(C2=O)C(c2ccccc2)NC(=O)N3C)cc1OC (stereo not drawn) | -3.3 | 4.8 | -1.6 | -6.7 | 7179 | 6.7
COc1ccc(NC(=O)COC(=O)c2cc(OC)c(OC)cc2NC(=O)c2ccco2)cc1OC | -3.2 | 19.2 | -0.4 | -2.5 | 21054* | 21.8
Cc1ccc(C)c(N2CCN(S(=O)(=O)c3ccc(-c4ccc(=O)[nH]n4)o3)CC2)c1 | -1.2 | 22.0 | 1.3 | 3.5 | 5004 | -17.2
O=C(NC(NC(=S)Nc1cccc(C(=O)O)c1)C(Cl)(Cl)Cl)OCc1ccccc1 (stereo not drawn) | -2.4 | 3.1 | 1.1 | 8.8 | 7470 | -2.7
O=C(Nc1ccc2c(c1)OCCO2)c1ccc(S(=O)(=O)N2CCCCC2)cc1 | -3.7 | 7.9 | -0.1 | -2.3 | 16458* | -26.1
COc1cccc(CN(CC(=O)NCC2CCCO2)C(=O)CNS(=O)(=O)c2ccccc2)c1 (stereo not drawn) | -1.0 | -10.7 | -2.5 | -1.5 | 16841* | .
CC(C(=O)N1CCOCC1)n1cc([N+](=O)[O-])cn1 (stereo not drawn) | -2.5 | 2.4 | 0.0 | -4.7 | 3679 | 16.0
O=C1CC(SCCc2nc3ccccc3[nH]2)C(=O)N1c1ccc(F)c(Cl)c1 (stereo not drawn) | 4.1 | -2.8 | 0.2 | 4.8 | 3435 | .
SMILES | Anthrax LF inh2 | MazEF act | BoNT A protease | BoNT-F LC inh | Bead autofluor | VHR inh abs
CCCN1C(=O)c2cccc3c(N4CCCCC4)ccc(c23)C1=O | 14.2 | -200.0 | 32.0* | 11.1 | 4642 | 1.2
CC(Cc1ccccc1)N1Cc2ccccc2C1 (stereo not drawn) | -12.2 | -0.5 | 2.6 | -10.3 | 3795 | .
CCN1CCN(C(=O)c2nn(-c3ccccc3)c(=O)c3ccccc23)CC1 | -2.5 | -4.8 | 2.4 | 2.0 | 18559* | 8.7
Cc1nnc(N2CCCC(C(=O)NCc3cccc(F)c3)C2)c2nn(-c3ccccc3)c(C)c12 (stereo not drawn) | 3.6 | 14.5 | -2.7 | 19.0 | 16533* | -6.0
CCCc1[nH]nc2c1C(c1ccc(O)c(OC)c1)C(C#N)=C(N)O2 (stereo not drawn) | 0.4 | 53.2* | -0.2 | -2.9 | 10449 | 14.0
Cn1c(Oc2ccncc2)nc2cc(-c3ccsc3)sc2c1=O | -0.4 | . | -0.1 | 7.9 | 3412 | .
Oc1ccc(Cl)cc1C1=NCCNC(C(F)(F)C(F)F)=C1 | -1.9 | 9.8 | 0.1 | 1.3 | 22480* | 21.8
COc1ccc(-c2noc(CCCC(=O)NC3CCCCC3)n2)cc1 | 0.6 | -1.2 | 0.2 | 0.1 | 5086 | 20.3
O=C1c2cccc(NCCCNCCO)c2C(=O)c2cccc(NCCCNCCO)c21 | -55.6 | -7.3 | 30.0* | -102.3 | 2093 | .
COCCN(C(=O)c1csnn1)C(C(=O)NC1CCCC1)c1ccccc1 (stereo not drawn) | 0.5 | 1.2 | -0.4 | 2.7 | 4178 | -9.4
CCn1c(C)nc2cc(C(=O)NNC(=O)Nc3ccc(Cl)cc3)ccc21 | 5.5 | 2.5 | -0.7 | -5.3 | 3417 | 7.6
Cc1cc(C=C2C(=O)N(C)C(=S)N(C)C2=O)c(C)n1C1CCCC1 | 37.9* | -36.4 | 53.7* | 27.4 | 4034 | 14.5
Cc1ccc(OCC(=O)N/N=C/c2ccccc2)c([N+](=O)[O-])c1 | -6.0 | 1.1 | 0.2 | -2.1 | 4461 | -1.8
CC1(C)CC(=O)C(C=NCCc2ccc(S(N)(=O)=O)cc2)=C(O)C1 | -2.0 | 1.7 | -2.1 | -7.1 | 23978* | 10.9
COc1ccc(NC(=O)CSc2nnc(-c3ccc(C)cc3)n2N)cc1 | -2.6 | -14.2 | -0.3 | -4.6 | 9474 | 14.7
CCNC(=O)C1(C)CCN1C(=O)Cc1ccc(C(C)C)cc1 (stereo not drawn) | -1.3 | . | -0.4 | -7.9 | 3768 | .
CCOc1ccc(N2CC(C(=O)Nc3ccc(S(=O)(=O)N4CCCC4)cc3)CC2=O)cc1 (stereo not drawn) | 7.8 | 8.9 | 1.4 | -23.1 | 3457 | 55.2*
COCc1[nH]nc2c1C(c1cc(OC)c(O)c(OC)c1)C(C#N)=C(N)O2 (stereo not drawn) | 2.6 | 195.3* | -0.3 | -21.5 | 4414 | 0.8
CNC(=S)N/N=C(\C)c1cccc([N+](=O)[O-])c1 | -2.5 | 1.4 | -1.2 | -2.6 | 9542 | 17.7
O=C(CSc1nnc(COc2ccccc2Cl)o1)NC(=O)NC1CCCC1 | -0.9 | -5.0 | -2.0 | -21.1 | 9640 | 0.1
Cc1ccc(N2CC(C(=O)Nc3cccnc3)CC2=O)cc1 (stereo not drawn) | 1.0 | 6.7 | 0.1 | 1.5 | 23113* | 26.7
Cc1ccc(S(=O)(=O)N(C)c2ccc(OC(=O)COc3ccccc3)cc2)cc1 | 0.1 | -13.3 | -1.3 | 12.4 | ? | .
CCN(CC)S(=O)(=O)c1ccc(-c2nnc(SCC(C)=O)o2)cc1 | 1.3 | 9.2 | -0.7 | -4.6 | 16485* | 2.3
COc1cc2ccccc2nn1 | -0.5 | 6.7 | -0.8 | 5.5 | 6289 | -14.8
O=S(=O)(NCC1CCCO1)c1ccc(-c2ccc(S(=O)(=O)NCC3CCCO3)cc2)cc1 (stereo not drawn) | 4.8 | -3.6 | -0.6 | -4.0 | 3974 | 18.6
CC(C)C1CC(CCNCc2ccc(N(C)C)cc2)(c2ccccc2)CCO1 (stereo not drawn) | -4.3 | 26.8 | -1.4 | -9.3 | 11202 | 40.4
CCOC(=O)Cc1csc(NC(=O)NC2(C(F)(F)F)Oc3ccccc3O2)n1 | -4.2 | 6.1 | -1.2 | -4.1 | 16388* | -0.2
CCn1c(Cc2ccccc2)nnc1SCC(=O)Nc1nc(C)c(C)s1 | -0.3 | -7.6 | 2.0 | 5.5 | 21539* | 23.8
Cc1ccc(NC(=O)c2cccc3ccccc23)cc1 | 2.0 | 0.3 | -2.7 | -5.7 | 4355 | 34.8

Screening results from PubChem BioAssay.
